Source: PubChem (National Center for Advancing Translational Sciences (NCATS))
Shown are actives, neighbours in structure and some others; about 19% of the full set was active somewhere.
IL1B secr inh = inflammasome signaling inhibition, IL-1 beta readout; THP-1 LPS/ATP IL-1B secretion, AlphaLISA, 16 h; hits give low values; activity change, % at 57.5 µM; 360,000 compounds, 4.7% hits; AID 743279; in the data active means activity change below about -50%; inconclusive means mostly about -30% to -49%
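Secreted IL-1B measured by AlphaLISA bead assay after 16 h compound exposure of THP-1 cells; compounds (final up to 57.5 uM) added 1 h before LPS (250 ng/mL) and ATP (1.25 mM) stimulation; lower signal means less secretion.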
TDP1 cell noCPT = qHTS for Inhibitors of human tyrosyl-DNA phosphodiesterase 1 (TDP1): qHTS in cells in absence of CPT; 420,000 compounds, 15% hits; Potency, µM (titrated, usually from 46.2 µM), without a hit: top-dose activity change, negative = growth inhibition, most hits filed as inhibitors; DT40 Tdp1-/- hTDP1 cells, no CPT, ATP luminescence, 48 h; further: potency means the concentration at half of the fitted maximal effect; nearly all actives have a fitted effect of over 55% in size
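Readout: luminescence from CellTiter-Glo after 30 min in the dark at RT. Cells: DT40 Tdp1-/- with stable hTDP1, 400/well. Exposure: compounds alone, ≥48 hr, 37 °C.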
DT40 TDP1 CPT = growth inhibition of DT40 Tdp1-/-;hTDP1 cells with camptothecin (screen for TDP1 inhibitors); chicken DT40 Tdp1-/-;hTDP1 cells + 20 nM CPT, ATP luminescence, 48 h; Potency, µM (series often up to 46.2 µM), for inactives: at the highest dose activity change, negative = growth inhibition, usual class: inhibitors; 420,000 compounds, 12% hits; further: potency means the concentration at half of the fitted maximal effect; nearly all actives have a fitted effect of over 55% in size
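Chicken DT40 Tdp1-/- cells stably complemented with human TDP1 were seeded at 400 cells/well in medium containing 20 nM camptothecin, exposed to pin-transferred compounds, and grown at 37 °C for at least 48 hr. Viability was read as ATP luminescence.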
HT1080-NT tox = kills 2HG-producing HT-1080-NT fibrosarcoma cells; Potency, µM (highest dose often 46.1 µM), for inactives: at the top dose activity, negative = less viability, actives largely listed as cytotoxic; 360,000 compounds, 1.6% hits; HT-1080-NT fibrosarcoma viability, CellTiter-Glo ATP luminescence, 48 h;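 further: NT is the 2HG producing partner of a matched IDH1 knockdown line; potency means the concentration at half of the fitted maximal effect; 0% = DMSO-treated cells and -100% = media-only wells without cells; nearly all actives have a fitted effect of over 55% in size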
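750 cells/well, RPMI + 5% FBS; 2 h settle, compound pin-transfer, 48 h at 37 degrees C. CellTiter-Glo 10 min RT, luminescence. Normalized to DMSO and media-only wells.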
HT1080 IDH1KD tx = HT-1080 IDH1 knockdown cell toxicity (counter line) | HT-1080 IDH1 knockdown viability, ATP luminescence, 48 h | Potency, µM (highest dose often 46.1 µM), inactives show at the top dose activity, negative = toxicity, actives largely listed as cytotoxic | 360,000 compounds, 2% hits | AID 686971;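 further: potency means the concentration at half of the fitted maximal effect; 0% = DMSO wells and -100% = cell-free medium wells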
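% activity derives from luminescence (CellTiter-Glo), normalised to DMSO and no-cell wells. HT-1080-IDH1KD cells, 750/well, had 48 h compound exposure at 37 °C.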
* hit, by the source's call; ? = inconclusive; nt = no result given; [ ] = another dose, or the depositor's remark. Unless noted, the call rests on the fitted dose curve; in most records, active means well fitted curve in the direction sought with a large enough effect; inconclusive means small, poorly fitted or top-dose-only effect, or another doubt; inactive means no such curve, though single readings can be large; an effect the other way counts as inactive or inconclusive. Unless noted, on the % scale 0 is the no-effect control and ±100 the full control effect.

SMILES	IL1B secr inh	TDP1 cell noCPT	DT40 TDP1 CPT	HT1080-NT tox	HT1080 IDH1KD tx
O=C1C(=Cc2ccco2)CCCC1=Cc1ccco1	-25	?	23µM*	1%	5%
O=C(Cn1cc(C(=O)C(F)(F)F)c2ccccc21)N1CCCCCC1	nt	-6%	-18%	nt	nt
CC(=O)c1ccc(-c2ccc([C@H]3[C@H]4C=CC[C@@H](C)[C@@H]4C(=O)N3Cc3ccccc3)c(F)c2)cc1	-4	13µM*	13µM*	?	?
CNC(=O)c1ccc(Nc2nnc(-c3ccc(C)c(S(=O)(=O)N(C)C)c3)c3ccccc23)cc1	nt	?	-16%	nt	nt
COCc1nc2ccccc2n1CCCOc1ccccc1	16	26µM*	23µM*	5%	5%
Cn1c(SCC#N)nc2ccccc2c1=O	-28	-22%	19%	-2%	0%
CCc1nn(CC(=O)NCc2ccco2)c(=O)c2cc3c(OC)cccc3n12	nt	-3%	-18%	nt	nt
O=Nc1c(O)n(Cc2ccc(Cl)cc2Cl)c2ccccc12	-58*	-27%	-16%	?	?
CCN(CC(=O)NCc1ccc(Cl)cc1)C(=O)CSc1cccc(C(F)(F)F)c1	-28	18µM*	18µM*	-4%	-4%
CCCCN(C)c1c(C)nc2ccc(C(=O)Nc3ccc(OC)c(OC)c3)cn12	1	15µM*	?	1%	-10%
C/C(=N\NC(=S)NCCc1ccccc1)c1ccc(Cl)cc1	0	?	?	-4%	-19%
CCCCNc1c(-c2ccc(Sc3ccc(OC)cc3)cc2)nc2cc(C)ccn12	-13	-86%	?	?	?
Cc1ccc(C(=O)O)cc1N1C(=O)c2cccc3c([N+](=O)[O-])ccc(c23)C1=O	0	6.5µM*	6.5µM*	16µM*	?
O=S(=O)(Nc1nc2ccccc2nc1Cl)c1ccccc1	0	1%	3%	-1%	2%
CC(=O)N1CCc2cc(S(=O)(=O)CCC(=O)N3CCN(c4cccc(C)c4C)CC3)ccc21	nt	15µM*	16µM*	nt	nt
COC(=O)c1cc2oc(C)cc2n1CC(=O)Nc1cc(Cl)ccc1OC	nt	-12%	?	nt	nt
Cc1ccc(C)c(Cn2c3ccccc3c3cnn(CC(=O)NCCCN4CCOCC4)c(=O)c32)c1	-55*	?	?	?	?
O=C(O)c1ccc(/C=N/NC(=O)c2cc(-c3cccs3)nc3ccccc23)cc1	18	12µM*	?	-2%	-4%
O=C(c1ccco1)n1nc(-c2ccccc2)nc1NCc1ccccc1Cl	nt	?	-28%	nt	nt
O=C(NCC1CCCO1)C(c1cccs1)N(Cc1ccccc1)C(=O)c1ccc(-c2ccccc2)[nH]1 (stereo not drawn)	0	21µM*	?	-21%	-15%
COc1ccc([C@H]2CC(=O)C=C(c3ccc(OC)c(OC)c3)C2)cc1	?	?	12µM*	-8%	-13%
O=C(Nc1cccc(S(=O)(=O)N2CCCCCC2)c1)c1ccc2ccccc2n1	-10	18µM*	?	-2%	-3%
COc1ccc(C(c2c(O)cc(C)n(Cc3ccco3)c2=O)N2CCCCC2)cc1OC (stereo not drawn)	nt	-1%	-11%	nt	nt
CCOC(=O)Cc1ccc(NC(=O)N2CC(C)Oc3ccc(Cl)cc32)cc1 (stereo not drawn)	nt	?	16µM*	nt	nt
CC(=O)c1ccc(N2CCN(C(=O)C3CCN(S(=O)(=O)c4cccs4)CC3)CC2)cc1	16	13µM*	?	-19%	-7%
SMILES	IL1B secr inh	TDP1 cell noCPT	DT40 TDP1 CPT	HT1080-NT tox	HT1080 IDH1KD tx
NS(=O)(=O)c1ccc(CCNC(=O)CSc2nc3ccccc3c(=O)n2CC2CCCO2)cc1 (stereo not drawn)	-5	-23%	-20%	0%	0%
CCOC(=O)N1CCC(NC(=O)c2cc(-c3ccc(OC)cc3)nc3ccccc23)CC1	4	?	?	14%	12%
CCOC(=O)C1CCCN(c2nc3ccccc3nc2C(C#N)C(=O)OC(C)COC)C1 (stereo not drawn)	-22	?	-15%	0%	4%
CCOc1ccc(S(=O)(=O)N2CCN(C(=O)CCOc3ccccc3C)CC2)cc1	-12	18µM*	?	-4%	-11%
CCCn1c(SCC(=O)N2CCc3ccccc3C2)nc(O)cc1=O	15	-5%	-12%	1%	-9%
Nc1c(C(=O)O)sc2nc(-c3ccccc3)c3c(c12)CCCC3	4	?	-8%	-4%	0%
COc1ccc(Nc2nc3ccccc3nc2NS(=O)(=O)c2cccs2)cc1	-24	?	?	0%	-18%
O=C(c1ccc(F)c(F)c1)N1CCOc2ccc(CN3CCN(Cc4ccccn4)CC3)cc2C1	nt	-14%	25%[9.04 µM]	nt	nt
COc1ccc(Cl)cc1NC(=O)CN(C)C(=O)c1ccc(N2CCCCCC2)c([N+](=O)[O-])c1	-6	23µM*	16µM*	-1%	-17%
CC(C)c1ccc(NC(=O)C2Cc3c(-c4ccccc4Oc4ccccc4)ccnc3O2)cc1 (stereo not drawn)	-20	?	?	-18%	?
O=[N+]([O-])c1ccc(/C=N/N=C/c2ccc([N+](=O)[O-])o2)o1	-101*	0.73µM*	0.29µM*	4.6µM*	2.9µM*
O=C(O)c1ccc2c(c1Nc1ccccc1)C(=O)c1ccccc1C2=O	-14	?	?	-5%	-7%
O=C1/C(=C/c2ccccc2F)SC(=S)N1CCC(=O)N1CCCCC1CCO (stereo not drawn)	-99*	15µM*	?	-19%	?
CN(C)C(=O)c1ccc(NC(=O)c2cc(-c3ccco3)nc3ccccc23)cc1	0	?	?	1%	-1%
CN(C)c1ncc2nc(CCc3ccccc3)c(=O)n(Cc3ccc(F)cc3)c2n1	nt	-27%	2%	nt	nt
CCCC(C)c1nnc(NC(=O)C2CC(=O)N(CCc3ccc(F)cc3)C2)s1 (stereo not drawn)	37	?	?	-10%	-18%
O=C(c1ccc([N+](=O)[O-])s1)N1CCCc2ccccc21	?	?	?	-25%	?
CCOc1ccc(N(CC(=O)NCC2CCCO2)S(=O)(=O)c2ccc(SC)cc2)cc1 (stereo not drawn)	-6	-12%	13µM*	-1%	12%
COc1ccc(NC(=O)CCc2nc(-c3ccc(C)cc3)no2)cc1Cl	3	16µM*	16µM*	-6%	-21%
O=C(COC(=O)c1ccc(O)cc1O)c1ccc(Cl)cc1	2	-17%	-20%	-12%	-3%
